# Test results as given in PubChem BioAssay (NCI).
# Compounds without any hit were thinned out: in the full panel of roughly 79,000, 15% have a hit. Values without a mark were called inactive. The source made the active and inactive calls. Cut-off read from the data, not from the text of the source: active = growth inhibition above about 70%; inactive = the rest.
# Key:
# [1] = NCI Yeast Anticancer Drug Screen. Data for the rad52 strain (AID 147);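 note: 0% = growth of vehicle-treated control cultures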; details: S. cerevisiae rad52 mutant growth inhibition, hits give high values
# Procedure, shortened: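 Yeast strain carrying a DNA damage repair alteration was exposed to test compounds. Growth inhibition was measured relative to vehicle-treated controls.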
# [2] = NCI Yeast Anticancer Drug Screen. Data for the wt1 strain (AID 149);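 note: 0% = growth of vehicle-treated wt1 cultures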; details: S. cerevisiae wt1 strain (SPY 50644) growth inhibition, hits give high values
# Procedure, shortened: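 Measured: growth of wt1 yeast under compound versus vehicle treatment, reported as inhibition.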
# [3] = NCI Yeast Anticancer Drug Screen. Data for the rad50EPP+ strain (AID 151);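 note: 0% = growth of vehicle-treated control cultures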; details: S. cerevisiae rad50 mutant strain, hits give high values
# Procedure, shortened: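 Yeast strain carrying rad50 alteration (rad50EPP+) exposed to compounds; growth inhibition measured relative to vehicle-treated controls.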
# [4] = NCI Yeast Anticancer Drug Screen. Data for the rad50 strain (AID 155);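 note: 0% = growth of vehicle-only cultures of the same strain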; details: S. cerevisiae rad50 strain growth inhibition, hits give high values
# Procedure, shortened: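 Growth of the mutant yeast was measured after compound exposure and referenced to vehicle-treated cultures.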
# [5] = NCI Yeast Anticancer Drug Screen. Data for the mec2-1 strain (AID 157); details: S. cerevisiae mec2-1 strain, hits give high values
# Procedure, shortened: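 mec2-1 yeast strain, carrying an alteration in DNA damage repair or cell cycle control, was exposed to compounds; growth inhibition was measured relative to vehicle-treated controls.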
# [6] = NCI Yeast Anticancer Drug Screen. Data for the rad14 strain (AID 159);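 note: 0% = growth of vehicle-treated control cultures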; details: S. cerevisiae rad14 strain growth inhibition, hits give high values
# Procedure, shortened: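 Here, inhibition of yeast growth was measured after compound exposure, using a strain with a genetic defect in DNA damage repair and vehicle-treated cultures as the reference.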
# [7] = NCI Yeast Anticancer Drug Screen. Data for the sgs1 mgt1 strain (AID 161);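 note: 0% = growth of cultures given vehicle only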; details: S. cerevisiae sgs1 mgt1 strain, hits give high values
# Procedure, shortened: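 This yeast growth screen uses a strain with defined DNA-repair lesions; compound-treated growth is compared with vehicle-treated growth.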
# [8] = NCI Yeast Anticancer Drug Screen. Data for the CLN2oe strain (AID 163);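 note: 0% = growth of vehicle-only control cultures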; details: S. cerevisiae CLN2oe strain, hits give high values
# Procedure, shortened: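 Yeast cells carrying a defined cell-cycle control alteration were exposed to test compounds. Growth inhibition was scored against vehicle-treated control cultures.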
# [9] = NCI Yeast Anticancer Drug Screen. Data for the cln2 rad14 strain (AID 165);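 note: 0% = growth equal to vehicle treated cultures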; details: S. cerevisiae cln2 rad14 strain, hits give high values
# Procedure, shortened: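 Yeast carrying cln2 and rad14 alterations (cell cycle control and DNA damage repair) were exposed to compounds. Growth inhibition was measured against vehicle-treated controls.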
# [10] = NCI Yeast Anticancer Drug Screen. Data for the wt2 strain (AID 169);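 note: 0% = growth of vehicle-treated yeast cultures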; details: S. cerevisiae wt2 strain growth inhibition, hits give high values
# Procedure, shortened: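 Yeast cells were exposed to test compounds, and growth inhibition was measured relative to vehicle-treated controls.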
# [11] = NCI Yeast Anticancer Drug Screen. Data for the mlh1 strain (AID 171);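 note: 0% = growth of vehicle-treated control cultures of the same strain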; details: S. cerevisiae mlh1 strain growth inhibition, hits give high values
# Procedure, shortened: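 Yeast carrying a defined genetic alteration in DNA damage repair or cell cycle control were exposed to test compounds. Growth inhibition was measured relative to vehicle-treated controls.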
# [12] = NCI Yeast Anticancer Drug Screen. Data for the sgs1 strain (AID 173);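 note: 0% = growth of vehicle-only control cultures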; details: S. cerevisiae sgs1 mutant, hits give high values
# Procedure, shortened: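 Yeast mutant strains carrying defined defects in DNA damage repair or cell cycle control were exposed to test compounds. Growth inhibition was scored against vehicle-treated controls.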
# [13] = NCI Yeast Anticancer Drug Screen. Data for the mlh1 rad18 strain (AID 175); details: S. cerevisiae mlh1 rad18 strain growth inhibition, hits give high values
# Procedure, shortened: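 Growth inhibition of the yeast strain was measured after compound exposure and expressed relative to vehicle-treated controls. The strain carries defined defects in DNA damage repair.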
# [14] = NCI Yeast Anticancer Drug Screen. Data for the rad18 strain (AID 177); details: S. cerevisiae rad18 mutant growth inhibition, hits give high values
# Procedure, shortened: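 Yeast carrying a defined DNA damage repair alteration were exposed to compounds. Growth inhibition was expressed relative to vehicle-treated controls.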
# [15] = NCI Yeast Anticancer Drug Screen. Data for the bub3 strain (AID 167); details: S. cerevisiae bub3 mutant strain, hits give high values
# Procedure, shortened: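 Whole-cell yeast assay. The mutant strain was incubated with compounds, and growth inhibition was determined by comparison with vehicle-treated cells.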
# [16] = at 5.0 µM (retest, dose inferred, filed as 0.5)
# [17] = at 50.0 µM (retest, dose inferred, filed as 5.0)
smiles,measurement,setting,value
Clc1nc(C(Cl)Cl)nc2sc3c(c12)CCCC3,growth inhibition,[1]; at 1.2 µM,10%
same,growth inhibition,[1]; at 3.7 µM,11%
same,growth inhibition,[1]; at 11.0 µM,14%
same,growth inhibition,[1]; at 33.0 µM,26%
same,growth inhibition,[1]; at 100.0 µM,54%
same,growth inhibition,[2]; at 1.2 µM,2%
same,growth inhibition,[2]; at 3.7 µM,4%
same,growth inhibition,[2]; at 11.0 µM,5%
same,growth inhibition,[2]; at 33.0 µM,21%
same,growth inhibition,[2]; at 100.0 µM,56%
same,growth inhibition,[3]; at 1.2 µM,1%
same,growth inhibition,[3]; at 3.7 µM,0%
same,growth inhibition,[3]; at 11.0 µM,1%
same,growth inhibition,[3]; at 33.0 µM,0%
same,growth inhibition,[3]; at 100.0 µM,-2%
same,growth inhibition,[4]; at 1.2 µM,6%
same,growth inhibition,[4]; at 3.7 µM,-1%
same,growth inhibition,[4]; [16],28%
same,growth inhibition,[4]; at 11.0 µM,1%
same,growth inhibition,[4]; at 33.0 µM,31%
same,growth inhibition,[4]; [17],88% (active)
same,growth inhibition,[4]; at 50.0 µM,98.2% (active)
same,growth inhibition,[4]; at 100.0 µM,53%
same,growth inhibition,[5]; at 1.2 µM,11%
same,growth inhibition,[5]; at 3.7 µM,9%
same,growth inhibition,[5]; [16],5%
same,growth inhibition,[5]; at 11.0 µM,15%
same,growth inhibition,[5]; at 33.0 µM,39%
same,growth inhibition,[5]; [17],80% (active)
same,growth inhibition,[5]; at 50.0 µM,89.3% (active)
same,growth inhibition,[5]; at 100.0 µM,66%
same,growth inhibition,[6]; at 1.2 µM,6%
same,growth inhibition,[6]; at 3.7 µM,2%
same,growth inhibition,[6]; at 11.0 µM,9%
same,growth inhibition,[6]; at 33.0 µM,33%
same,growth inhibition,[6]; at 100.0 µM,69%
same,growth inhibition,[7]; [16],5%
same,growth inhibition,[7]; [17],26%
same,growth inhibition,[7]; at 50.0 µM,97.7% (active)
same,growth inhibition,[8]; at 1.2 µM,7%
same,growth inhibition,[8]; at 3.7 µM,9%
same,growth inhibition,[8]; at 11.0 µM,12%
same,growth inhibition,[8]; at 33.0 µM,46%
same,growth inhibition,[8]; at 100.0 µM,63%
same,growth inhibition,[9]; [16],32%
same,growth inhibition,[9]; [17],81% (active)
same,growth inhibition,[9]; at 50.0 µM,78.2% (active)
same,growth inhibition,[10]; at 1.2 µM,3%
same,growth inhibition,[10]; at 3.7 µM,3%
same,growth inhibition,[10]; at 11.0 µM,6%
same,growth inhibition,[10]; at 33.0 µM,36%
same,growth inhibition,[10]; at 100.0 µM,73% (active)
same,growth inhibition,[11]; at 1.2 µM,4%
same,growth inhibition,[11]; at 3.7 µM,4%
same,growth inhibition,[11]; at 11.0 µM,7%
same,growth inhibition,[11]; at 33.0 µM,29%
same,growth inhibition,[11]; at 100.0 µM,51%
same,growth inhibition,[12]; at 1.2 µM,7%
same,growth inhibition,[12]; at 3.7 µM,7%
same,growth inhibition,[12]; at 11.0 µM,10%
same,growth inhibition,[12]; at 33.0 µM,51%
same,growth inhibition,[12]; at 100.0 µM,78% (active)
same,growth inhibition,[13]; [16],-1%
same,growth inhibition,[13]; [17],74% (active)
same,growth inhibition,[13]; at 50.0 µM,96.3% (active)
same,growth inhibition,[14]; at 1.2 µM,12%
same,growth inhibition,[14]; at 3.7 µM,13%
same,growth inhibition,[14]; at 11.0 µM,21%
same,growth inhibition,[14]; at 33.0 µM,35%
same,growth inhibition,[14]; at 100.0 µM,58%
Cc1ccc(Nc2c3c(c(C#N)c4nc5ccccc5n24)CCCC3)cc1,growth inhibition,[1]; at 1.2 µM,6%
same,growth inhibition,[1]; at 3.7 µM,21%
same,growth inhibition,[1]; at 11.0 µM,24%
same,growth inhibition,[1]; at 33.0 µM,70% (active)
same,growth inhibition,[1]; at 100.0 µM,72% (active)
same,growth inhibition,[2]; at 1.2 µM,7%
same,growth inhibition,[2]; at 3.7 µM,26%
same,growth inhibition,[2]; at 11.0 µM,23%
same,growth inhibition,[2]; at 33.0 µM,40%
same,growth inhibition,[2]; at 100.0 µM,59%
same,growth inhibition,[3]; at 1.2 µM,14%
same,growth inhibition,[3]; at 3.7 µM,23%
same,growth inhibition,[3]; at 11.0 µM,27%
same,growth inhibition,[3]; at 33.0 µM,38%
same,growth inhibition,[3]; at 100.0 µM,31%
same,growth inhibition,[4]; at 1.2 µM,1%
same,growth inhibition,[4]; at 3.7 µM,32%
same,growth inhibition,[4]; [16],31%
same,growth inhibition,[4]; at 11.0 µM,23%
same,growth inhibition,[4]; at 33.0 µM,71% (active)
same,growth inhibition,[4]; [17],74% (active)
same,growth inhibition,[4]; at 50.0 µM,63.3%
same,growth inhibition,[4]; at 100.0 µM,70% (active)
same,growth inhibition,[5]; at 1.2 µM,-15%
same,growth inhibition,[5]; at 3.7 µM,15%
same,growth inhibition,[5]; [16],12%
same,growth inhibition,[5]; at 11.0 µM,11%
same,growth inhibition,[5]; at 33.0 µM,65%
same,growth inhibition,[5]; [17],58%
same,growth inhibition,[5]; at 50.0 µM,66%
same,growth inhibition,[5]; at 100.0 µM,73% (active)
same,growth inhibition,[6]; at 1.2 µM,1%
same,growth inhibition,[6]; at 3.7 µM,10%
same,growth inhibition,[6]; at 11.0 µM,10%
same,growth inhibition,[6]; at 33.0 µM,25%
same,growth inhibition,[6]; at 100.0 µM,36%
same,growth inhibition,[7]; [16],16%
same,growth inhibition,[7]; [17],30%
same,growth inhibition,[7]; at 50.0 µM,74.5% (active)
same,growth inhibition,[9]; [16],21%
same,growth inhibition,[9]; [17],14%
same,growth inhibition,[9]; at 50.0 µM,72.8% (active)
same,growth inhibition,[15]; at 1.2 µM,8%
same,growth inhibition,[15]; at 3.7 µM,15%
same,growth inhibition,[15]; [16],26%
same,growth inhibition,[15]; at 11.0 µM,23%
same,growth inhibition,[15]; at 33.0 µM,74% (active)
same,growth inhibition,[15]; [17],34%
same,growth inhibition,[15]; at 50.0 µM,78.8% (active)
same,growth inhibition,[15]; at 100.0 µM,76% (active)
same,growth inhibition,[10]; at 1.2 µM,4%
same,growth inhibition,[10]; at 3.7 µM,-8%
same,growth inhibition,[10]; at 11.0 µM,59%
same,growth inhibition,[10]; at 33.0 µM,74% (active)
same,growth inhibition,[10]; at 100.0 µM,72% (active)
same,growth inhibition,[11]; at 1.2 µM,-5%
same,growth inhibition,[11]; at 3.7 µM,15%
same,growth inhibition,[11]; at 11.0 µM,22%
same,growth inhibition,[11]; at 33.0 µM,78% (active)
same,growth inhibition,[11]; at 100.0 µM,78% (active)
